Source: PubChem
This excerpt belongs to a sample that is enriched for hits.
12-hLO inh – blocks human 12-lipoxygenase activity; AID 1452; hit rate 0.12% among 150,000; purified 12-hLO, xylenol orange hydroperoxide absorbance; Potency, µM (doses to about 57.1 µM), for the others: at the top dose activity change, negative = inhibition, actives largely listed as inhibitors; note: nearly all actives have a fitted effect of over 55% in size
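Purified human 12hLO (150 nM), preincubated 15 min with compound, then 40 uM arachidonic acid for 30 min, room temperature, Hepes pH 7.0 with 0.01% Triton X-100. Hydroperoxide detected by ferrous iron/xylenol orange; 573/405 nm absorbance ratio gives reaction progress.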
ALOX15B inhib – 15-hLO-2 (ALOX15B) enzyme inhibition. O15296. purified 15hLO-2, xylenol orange hydroperoxide absorbance. Potency, µM (highest dose often 57.1 µM), for the others: top-dose activity change, negative = inhibition, usual class: inhibitors. hit rate 0.56% among 110,000. AID 881; note: nearly all actives have a fitted effect of over 60% in size
Target sequence (O15296 whole entry, looked up): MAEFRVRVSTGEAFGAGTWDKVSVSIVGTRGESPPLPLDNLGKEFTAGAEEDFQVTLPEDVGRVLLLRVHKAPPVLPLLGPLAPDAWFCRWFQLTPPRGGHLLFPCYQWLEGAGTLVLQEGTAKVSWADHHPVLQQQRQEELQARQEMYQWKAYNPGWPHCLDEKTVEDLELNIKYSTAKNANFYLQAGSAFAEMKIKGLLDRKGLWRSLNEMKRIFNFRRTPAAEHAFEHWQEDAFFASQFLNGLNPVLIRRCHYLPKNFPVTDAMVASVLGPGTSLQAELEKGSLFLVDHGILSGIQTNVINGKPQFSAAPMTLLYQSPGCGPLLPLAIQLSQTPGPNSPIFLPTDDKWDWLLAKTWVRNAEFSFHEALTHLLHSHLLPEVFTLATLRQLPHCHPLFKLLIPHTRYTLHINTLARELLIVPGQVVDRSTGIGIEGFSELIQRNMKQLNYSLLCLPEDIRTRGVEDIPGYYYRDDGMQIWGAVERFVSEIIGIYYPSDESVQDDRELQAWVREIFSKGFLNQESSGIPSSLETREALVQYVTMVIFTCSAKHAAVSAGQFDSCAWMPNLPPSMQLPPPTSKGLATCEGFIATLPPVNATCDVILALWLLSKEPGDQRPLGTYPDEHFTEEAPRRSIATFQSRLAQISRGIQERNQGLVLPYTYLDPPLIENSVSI
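Purified human 15hLO-2 (50 nM) preincubated 15 min with compound, then 45 uM arachidonic acid for 90 min at RT in 25 mM Hepes pH 7.5, 0.01% Triton X-100. Hydroperoxide detected by Fe-xylenol orange; 573/405 nm absorbance ratio.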
* = called active by the depositor; ? = inconclusive; / = no result given; ! = not active in a repeat; [ ] = remark or other dose. Calls come from the whole dose curve; as a rule, active = well fitted curve in the direction sought with a large enough effect; inconclusive = small, poorly fitted or top-dose-only effect, or another doubt; inactive = no such curve, though single readings can be large; an effect the other way counts as inactive or inconclusive. % is set by controls: 0 for no effect and ±100 for the full control effect; potency is the fitted concentration of half-maximal effect.

SMILES	12-hLO inh	ALOX15B inhib
CCCCC/C=C\C/C=C\C/C=C\C/C=C\CCCC(=O)NCC(=O)O	3%[0.00818 µM]	10µM*!
NCCP(=O)(O)O	0%[11.4 µM]	-12%[11.4 µM]
COc1ccc2c(c1O)-c1cccc3c1[C@H](C2)N(C)CC3	-2%	14%
ClCC(Cl)CCl	-4%	1%
CCCCC/C=C\C/C=C\C/C=C\C/C=C\CCCC(=O)N(Cc1ccc(O)c(Cl)c1)Cc1ccc(O)c(Cl)c1	-5%[0.00818 µM]	?
CCCCC/C=C\C/C=C\C/C=C\C/C=C\CCCC(=O)NCCCC(=O)O	-9%[0.00818 µM]	?
[Cl-].[Cl-].[Hg+2]	5µM*	0.79µM*
Cc1ccc(N2C(=O)CC(=O)NC2=O)cc1	-15%	8%
COC(=O)[C@]1(C)CC[C@@]2(C)CC[C@@]3(C)C4=CC=C5C(=CC(=O)C(O)=C5C)[C@@]4(C)CC[C@@]3(C)C2C1 (some centres not stated)	?	4µM*
CCCCCCCCCCCCCCC[C@@H](O)[C@@H](N)COP(=O)(O)O	3%	/
c1ccc(Nc2ccc(Nc3ccccc3)cc2)cc1	13µM*	13µM*
O=c1c2ccccc2[se]n1-c1ccccc1	3.2µM*	0.63µM*
Clc1ccc(C(c2ccc(Cl)cc2)C(Cl)Cl)cc1	-5%	3%
C[C@@H]1O[C@@H](O[C@H]2C[C@@H](O)[C@]3(CO)[C@@H]4[C@@H](O)C[C@]5(C)[C@H]([C@@H]6COC(=O)C6)CC[C@@]5(O)[C@H]4CC[C@@]3(O)C2)[C@H](O)[C@H](O)[C@@H]1O	-4%	-5%
CCCN1CC[C@@H]2c3cc(O)ccc3CC[C@H]21	-2%	2%
CNC(C)C(O)c1ccccc1 (configuration not stated)	1%	-5%
CC(C)CN(CC(C)C)c1ccc(C=C2C(=O)NC(=S)NC2=O)cc1[N+](=O)[O-]	?	10µM*
C=CCN1CC[C@]23c4c5ccc(O)c4O[C@@H]2/C(=N/NC(=O)c2ccccc2)CC[C@@]3(O)[C@H]1C5	-5%	9%
O=[As](O)(O)c1ccc(Cc2ccc([As](=O)(O)O)cc2)cc1	-24%[11.4 µM]	3.2µM*
O=c1c2ccccc2nc(N2CCCC2)n1-c1ccccc1	-1%	-1%
C[C@@H]1O[C@H]1P(=O)(O)O	?	10%
O=C1C=CC(=O)C=C1	-4%	-5%
CCC(C)N1C(=O)/C(=C\c2ccc(N3CCCCCC3)cc2)C(=O)NC1=S (configuration not stated)	-8%	/
Nc1cc(Cl)ccc1O	20µM*	-2%
COC(=O)C(O)(c1ccc(NC(=S)NC(=O)c2ccccc2)cc1)C(F)(F)F (configuration not stated)	?	16µM*
SMILES	12-hLO inh	ALOX15B inhib
COc1ccc2c(c1OC)CN1CCc3cc4c(cc3[C@H]1C2)OCO4	1%[25.6 µM]	10%[25.6 µM]
ClC(Cl)C(Cl)Cl	0%	-4%
CC(C)(C)NC[C@H](O)c1ccccc1Cl	-1%	3%
Nc1ccc([As](=O)(O)O)cc1	-2%	/
Cc1cc(Cl)ccc1O	-2%	-3%
O=Nc1ccc(Nc2ccccc2)cc1	-15%	?
O=C1C=CC(=O)C(Cl)=C1	?	11µM*
Clc1ccc(N2C[C@H]3CC[C@@H](C2)N3)nn1	-10%	-2%
CN[C@@H](C)[C@@H](O)c1ccccc1	?	0.63µM*
O=C(O)/C=C\c1ccc[c]([Sb](=[O])([OH])[OH])c1	-4%[11.4 µM]	38%[11.4 µM]
Oc1ccc(Cl)cc1Sc1cc(Cl)ccc1O	-28%[11.4 µM]	16µM*
COc1ccc2c(c[n+](C)c3c4cc5c(cc4ccc23)OCO5)c1OC	?	13µM*
[Cd+2].[Cl-].[Cl-]	28µM*	/
Nc1ccc(Cl)cc1N	-3%	4%
C[C@@H]1O[C@@H](O[C@H]2C[C@@H](O)[C@]3(CO)[C@@H]4[C@@H](O)C[C@]5(C)[C@H](C6=CC(=O)OC6)CC[C@@]5(O)[C@H]4CC[C@@]3(O)C2)[C@H](O)[C@H](O)[C@@H]1O	-3%	-6%
CC(=O)OCC(N)C(=O)c1ccccc1 (configuration not stated)	1%[0.00818 µM]	-7%[0.0915 µM]
COC(=O)C(O)(c1ccc(NC(=O)Oc2ccccc2)cc1)C(F)(F)F (configuration not stated)	2%	/
COc1cc2c(cc1OC)[C@]13CC[N@+]4(C)CC5=CCO[C@H]6CC(=O)N2[C@@H]1[C@@H]6[C@@H]5C[C@]34O	1%[11.4 µM]	-9%[11.4 µM]
Cc1ccc(-n2sc3ccccc3c2=O)cc1	7.9µM*	/
